Source: PubChem BioAssay
Rows were chosen to be rich in hits. Some 1.4% of all compounds tested hit in one or more screens of this group.
RXFP1 agonist: RXFP1 (human) receptor agonism; HEK293T-RXFP1 cAMP TR-FRET, 30 min; response scale: percent of porcine relaxin response, buffer zero; Potency, µM (titrated, usually from 57.5 µM), inactives show at the highest dose activation, hits mostly activators; AID 2676; 370,000 tested, 0.3% active; note: potency is the fitted concentration of half-maximal effect; % is set by controls: 0 for no effect and ±100 for the full control effect; nearly all actives have a fitted effect of over 60% in size
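Agonist response is measured as cAMP accumulation in an RXFP1-transfected HEK293T line under PDE4 inhibition. Values are scaled between buffer-only and 29 nM porcine relaxin, and EC50s come from standard Hill equation fits.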
KCNH2 3.1 inh: inhibitors of human KCNH2 3.1 potassium channel isoform | activity change, % (tested at about 1.8 µM) | U2OS KCNH2 3.1, thallium flux FluxOr; hits give low values | 340,000 tested, 0.95% active;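 active = maximum activity change below -70%; inconclusive = maximum activity change from -70% to -50%; inactive = maximum activity change above -50%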;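 note: thallium influx rate constant from kinetic fluorescence after stimulation buffer; % is set by controls: 0 for no effect and ±100 for the full control effect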
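Measured as rate of thallium-driven FluxOr signal in transduced U2OS cells carrying the 3.1 channel, read kinetically for 2 min upon stimulation; values are rate constants scaled to DMSO control wells.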
Glioma ERSR ind: inducers of ER stress response in human glioma cells; U87-MG GRP78 promoter luciferase reporter, 16 h; Potency, µM, without a hit: top-dose activation, actives largely listed as activators; 420,000 tested, 0.02% active; note: potency is the fitted concentration of half-maximal effect; series mostly up to about 76 µM; % of control where 0% means no effect; nearly all actives have a fitted effect of over 35% in size
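Stably transfected U87-MG human glioma cells carrying a GRP78-based luminescent sensor were seeded at 1000 cells/well, pin-dosed with compounds and incubated 16 h. Luciferase reagent was then added, and end-point luminescence was read after 10 min at room temperature.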
hERG WT inh: KCNH2 (human, wildtype) channel inhibition | U2OS, BacMam KCNH2, thallium flux FluxOr; hits give low values | activity change, % at 1.84 µM | 340,000 tested, 0.37% active | AID 720551;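 active = maximum activity change below -70%; inconclusive = maximum activity change between -70% and -50%; inactive = maximum activity change above -50%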; note: % is set by controls: 0 for no effect and ±100 for the full control effect
Target sequence (Q12809 whole entry, looked up): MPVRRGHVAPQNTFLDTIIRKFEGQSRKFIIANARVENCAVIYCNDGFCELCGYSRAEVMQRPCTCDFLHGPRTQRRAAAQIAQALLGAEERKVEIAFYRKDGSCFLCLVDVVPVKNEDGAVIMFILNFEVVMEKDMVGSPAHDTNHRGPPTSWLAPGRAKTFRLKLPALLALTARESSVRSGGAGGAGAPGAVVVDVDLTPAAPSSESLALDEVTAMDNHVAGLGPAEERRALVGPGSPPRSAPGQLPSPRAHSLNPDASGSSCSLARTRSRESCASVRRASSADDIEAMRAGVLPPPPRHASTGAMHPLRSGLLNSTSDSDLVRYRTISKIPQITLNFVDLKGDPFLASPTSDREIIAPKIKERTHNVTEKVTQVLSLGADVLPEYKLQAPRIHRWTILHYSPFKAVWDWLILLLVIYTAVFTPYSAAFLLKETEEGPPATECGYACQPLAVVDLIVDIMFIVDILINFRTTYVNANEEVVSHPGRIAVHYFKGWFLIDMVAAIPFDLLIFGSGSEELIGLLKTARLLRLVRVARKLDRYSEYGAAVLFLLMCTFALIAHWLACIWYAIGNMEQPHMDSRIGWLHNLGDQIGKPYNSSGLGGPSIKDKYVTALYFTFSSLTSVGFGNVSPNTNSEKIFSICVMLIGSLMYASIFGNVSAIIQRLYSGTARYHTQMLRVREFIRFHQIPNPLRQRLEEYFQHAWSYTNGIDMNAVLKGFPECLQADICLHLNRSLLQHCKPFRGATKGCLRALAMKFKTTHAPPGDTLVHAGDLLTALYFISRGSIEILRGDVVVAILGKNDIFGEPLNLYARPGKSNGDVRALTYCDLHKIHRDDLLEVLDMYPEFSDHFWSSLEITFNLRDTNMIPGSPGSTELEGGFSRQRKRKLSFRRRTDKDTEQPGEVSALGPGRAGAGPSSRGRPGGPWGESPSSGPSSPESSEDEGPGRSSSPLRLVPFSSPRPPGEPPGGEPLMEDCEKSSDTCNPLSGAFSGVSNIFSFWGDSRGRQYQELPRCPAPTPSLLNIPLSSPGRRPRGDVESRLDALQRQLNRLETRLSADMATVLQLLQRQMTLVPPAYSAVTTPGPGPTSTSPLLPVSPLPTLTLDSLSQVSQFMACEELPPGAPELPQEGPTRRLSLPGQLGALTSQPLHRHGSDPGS
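U2OS cells were transduced with wild-type KCNH2 virus (2.03 x 10^8 / mL) for 4 h at room temperature, then cultured overnight at 37 C. Thallium flux was read with FluxOr dye. Rate constants were normalized to DMSO controls.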
RXFP1 antagonist: antagonists of human relaxin receptor RXFP1. activity change, negative = inhibition, % at 57.5 µM. AID 1259400. HEK293-RXFP1, relaxin-stimulated cAMP HTRF, 30 min; hits give low values. 350,000 tested, 0.59% active. Q9HBX9;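 active = activity change of -60% or lower, but not beyond a set lower limit; inconclusive = change between -60% and -40%, or beyond the set limit; inactive = change above -40%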; note: % is set by controls: 0 for no effect and ±100 for the full control effect
PTHR1 ag: activates the human parathyroid hormone receptor PTHR1 | Q03431 | HEK293 GP2 PTHR1 cells, GloSensor cAMP luminescence, 1 h | Potency, µM (titrated, usually from 115 µM), for inactives: at the highest dose activation, usual class: activators | 410,000 tested, 0.075% active; note: potency is the fitted concentration of half-maximal effect; nearly all actives have a fitted effect of over 55% in size
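HEK-293-derived GP2 cells expressing PTHR1 and a GloSensor cAMP reporter, 3,000/well, plated overnight, given luciferin plus IBMX (each 0.5 mM as added) for 1 h at 37 °C, then compound for 1 h at 37 °C. Luminescence was read after 15 min at room temperature.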
Numbers without * were called inactive; i = inactive; ? = inconclusive; nt = no result shown; [ ] = remark or other dose. Unless noted, calls come from the whole dose curve; as a rule, active = well fitted curve in the direction sought with a large enough effect; inconclusive = small, poorly fitted or top-dose-only effect, or another doubt; inactive = no such curve, though single readings can be large; an effect the other way counts as inactive or inconclusive.

SMILES	RXFP1 agonist	KCNH2 3.1 inh	Glioma ERSR ind	hERG WT inh	RXFP1 antagonist	PTHR1 ag
CN1CCN(S(=O)(=O)c2cccc(C(=O)N(C)C(c3ccccc3)c3ccccc3)c2)CC1	1%	-75*	-5%	11	-19	i
CCN1C(=O)C(CC(=O)Nc2ccc(OC)cc2)N(CCCN2CCN(c3ccc(F)cc3)CC2)C1=S (stereo unspecified)	2%	-83*	-8%	-76*	-14	-39%
Cc1cccc2sc(NNC(=O)C3=COCCO3)nc12	-2%	-6	1%	-5	-61*	i
CCOC(=O)N1CCN(C(=O)c2ccc(N3CC4CC(C3)c3cccc(=O)n3C4)c(NC(=O)c3ccc(F)cc3)c2)CC1 (stereo unspecified)	-2%	2	-5%	-163*	5	i
Oc1ccc2ccccc2c1CN1CCCC1	1%	-5	-2%	7	-23	i
COC(=O)c1ccccc1NC(=O)Cn1cnc2c1c(=O)n(C)c(=O)n2C	nt	-2	-1%	-9	-4	i
COc1ccccc1OCCn1cc(C=O)c2ccccc21	3%	-90*	-3%	-7	4	-5%
Cc1csc(NC(C)c2nc3cc(Cl)c(Cl)cc3n2CCCO)n1 (stereo unspecified)	nt	-80*	-5%	-9	nt	i
CC(C)(C)c1ccc(C(=O)NC(=S)NCc2ccco2)cc1	1%	-9	2%	-8	-4	-8%
O=C(CN1CCN(CC(=O)Nc2ccccc2Cl)CC1)Nc1ccc(F)c(F)c1	-3%	-111*	-2%	?	4	-31%
CCOC(=O)N1CCN(S(=O)(=O)c2c(C)nc3scc(C)n3c2=O)CC1	14µM*	-2	-3%	10	18	i
O=C(CS(=O)(=O)c1ccccc1)c1cc2cc(F)ccc2oc1=O	-1%	15	?	28	-72*	-11%
Cc1cc(Cl)c(OCCCNC2CCCC2)c(Br)c1	-1%	-7	-2%	9	-22	i
Cc1ccc(C)c(S(=O)(=O)c2c[nH]c(=S)[nH]c2=O)c1	-1%	-82*	-6%	-30	-7	-11%
CC[n+]1c(/C=C/N(C)c2ccccc2)n(-c2ccccc2)c2ccc(-c3nc4ccccc4s3)cc21	4%	6	1%	-21	-60*	-30%
O=C(CN1C(=O)C2CCCCC2C1=O)Nc1nc(-c2ccc(F)cc2)cs1 (stereo unspecified)	2%	1	0%	2	?	-19%
O=C(NC1CCCCC1)c1cc(-c2ccc(Cl)cc2)on1	-3%	-3	6%	-12	-4	i
COc1ccc(Nc2nc(N)nc(CN3CCOCC3)n2)cc1	-1%	-14	-3%	7	-4	i
CCOc1ccc2nc(NC(=O)CSc3nc4ccccc4c(=O)n3Cc3ccco3)sc2c1	0%	-97*	-9%	?	0	-18%[57.5 µM]
COc1ccc(Nc2nc(N)nc(CSC(=S)N3CCOCC3)n2)cc1	-1%	6	2%	2	2	-29%
Cc1ccc(NS(=O)(=O)c2cc(NC(=O)c3ccc4c(c3)NC(=O)CS4)ccc2C)c(C)c1	-1%	-16	-1%	8	-63*	-37%
CCN1CCN(c2ccc(S(=O)(=O)N3CCCCC3)cc2NC(=O)/C=C/c2ccc([N+](=O)[O-])cc2)CC1	2%	-76*	-4%	-43	-5	i
O=C(NCC(c1ccccc1)c1ccccc1)c1nn(-c2ccccc2F)nc1CO	0%	nt	-5%	nt	-24	-12%
COc1ccc(C2C(C(=O)c3ccco3)=C(O)C(=O)N2Cc2cccnc2)cc1OC (stereo unspecified)	2%	12	-1%	-1	3	-9%[57.5 µM]
CC(Sc1ccc2ccccc2n1)C(=O)O (stereo unspecified)	11µM*	10	1%	1	48	i
SMILES	RXFP1 agonist	KCNH2 3.1 inh	Glioma ERSR ind	hERG WT inh	RXFP1 antagonist	PTHR1 ag
COc1cc2c(cc1OC)C(C(=O)Nc1ccc(F)c(Cl)c1)CC(=O)N2 (stereo unspecified)	4%	-110*	0%	2	-1	-20%
N=c1c2c(n(Cc3ccc(Br)cc3)c3c1CCC3)CCCC2	0%	-78*	-5%	4	-9	-24%
CCOc1ccc(NC(=O)CN2CCN(CC(=O)Nc3ccc(F)c(F)c3)CC2)cc1	0%	-93*	3%	-117*	-5	i
O=C(CSc1nc2ccccc2[nH]1)N1CCN(c2ccc(F)cc2)CC1	-2%	4	-2%	16	0	-6%[57.5 µM]
CCCCNc1c(-c2ccc(Sc3ccc(OC)cc3)cc2)nc2cc(C)ccn12	nt	-84*	12%	?	nt	-31%
Cc1noc(C)c1COc1ccc(C(=O)OCC(=O)N2CC(=O)Nc3ccccc32)cc1	6%	-23	3%	7	11	-10%
O=C(NCCCn1ccnc1)/C(=C/c1ccc(F)cc1)NC(=O)c1ccccc1	1%	-116*	-5%	-9	8	-1%
Cc1c(NC(=S)NC(=O)c2ccc(COc3ccccc3)cc2)cccc1C(=O)O	1%	17	-2%	-231*	?	-23%
O=C(NC(=S)NCc1cccnc1)c1ccc([N+](=O)[O-])cc1	2%	6	2%	9	10	-24%
Cc1ccc(C(=O)Nc2nc(-c3ccco3)c(-c3ccco3)s2)o1	-3%	-12	2%	12	-81*	-17%
O=C(Nc1ccc2nc(SCC(=O)N3CCCC3)sc2c1)c1cccc(F)c1	6%	nt	-2%	nt	-101*	-20%
Cc1sc2nc(SCC(=O)NCc3ccco3)n(C)c(=O)c2c1C	4%	6	-2%	-8	7	i
CC(=O)c1sc(N/N=C\c2c(O)ccc3ccccc23)nc1C	nt	12	5%	3	-82*	-10%
CCOC(=O)C1=C(COC(=O)CNC(=O)c2cccc(C)c2)NC(=O)NC1C (stereo unspecified)	0%	2	-3%	-11	-5	i
O=[N+]([O-])c1ccc(N2CCN(C(=S)Nc3ccccc3)CC2)cc1	0%	-8	-2%	7	-22	i
O=C(Cc1ccc(F)cc1)Nc1nc(-c2ccc(F)c(F)c2)cs1	0%	-9	-1%	-1	-88*	-93%
O=C(Nc1ccc2nc(SCC(=O)N3CCOCC3)sc2c1)c1cccc(F)c1	0%	nt	-2%	nt	-86*	-19%
C=CC1=CCN(S(=O)C(C)(C)C)[C@H]1CCO (stereo partly specified)	nt	-4	-3%	2	nt	i
CCOc1cc(N2CCOCC2)c(OCC)cc1NC(=O)C(NC(=O)c1c(F)cccc1F)C(C)C (stereo unspecified)	nt	0	7%	4	-1	i
